Assay outcomes as filed in PubChem.
PfHsp90 set2: growth inhibition of PfHsp90-expressing yeast, primary screen, antimalarial PfHsp90 inhibitor project, S. cerevisiae, BacTiter-Glo luminescence, single point, set 2. AID 504621, 2011. hit rate 0.32% among 310,000. inhibition, % at 9.4 µM. BacTiter-Glo ATP, 48 h; yeast lacking PDR1 and PDR3 efflux regulators;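 active means every replicate shows inhibition above about 80%, whatever the replicate mean, limit read from the data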;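 further: 0% = DMSO neutral controls and 100% = 20 µM radicicol positive controls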
tim10-1 inh: growth inhibitors of tim10-1 mutant yeast, primary screen, luminescence, uHTS. S. cerevisiae tim10-1 ts strain growth, BacTiter-Glo, 24 h. inhibition, % at 20 µM. hit rate 2.2% among 330,000. AID 463190, 2010;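 active means inhibition of at least 40%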;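 further: mutant grown at 25 °C; 0% = DMSO wells with yeast and 100% = wells holding no yeast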
NALP1 yeast inh: NALP1 inflammasome inhibitors in reconstituted yeast, colorimetric, S. cerevisiae, triplicate retest | S. cerevisiae NALP1/ASC/caspase-1 growth, X-gal OD620, 72 h | inhibition, % at 10 µM | hit rate 0.61% among 280,000; in the data active means inhibition mostly above about 24%, no sharp cut-off; inactive means mostly below about 32%
TIM10 inh: growth inhibitors of isogenic TIM10 control yeast, primary screen, counter-screen for tim10-1 yeast inhibitor project, luminescence, uHTS. S. cerevisiae TIM10 strain growth, BacTiter-Glo luminescence, 24 h. inhibition, % at 10 µM. hit rate 1.4% among 330,000;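 active means inhibition of 40% or more at the single tested concentration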;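 further: wild-type TIM10 isogenic control strain grown at permissive 25 °C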
tim23-1 inh: growth inhibitors of tim23-1 mutant yeast, primary screen, luminescence, uHTS; inhibition, % at 20 µM; hit rate 1.3% among 330,000; S. cerevisiae tim23-1 growth, BacTiter-Glo luminescence, 24 h; AID 463212, 2010;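 active means growth inhibition of the mutant yeast at or above 50%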;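 further: temperature-sensitive mutant grown at 25 °C; plate controls were DMSO-treated mutant yeast for no effect and medium wells lacking yeast for full effect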
SKKanGAS inh: S. pyogenes SKKanGAS growth inhibitors in kanamycin, primary screen, streptokinase expression inhibitor project, SKKanGAS strain, BacTiter-Glo luminescence. 6 h. inhibition, % at 7.5 µM. hit rate 1.3% among 300,000;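 active means mean replicate score, as percent of positive control median, at least 50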;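 further: strain carries kanamycin resistance gene driven by streptokinase promoter and grows in 40 µg/ml kanamycin; loss of luminescence reflects streptokinase promoter inhibition or plain growth inhibition; 0% = median of DMSO wells and 100% = positive control at its reference dose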
Starred values were filed as active, the others as inactive; . = no result given. Hits are enriched below; roughly 4.8% of the tested compounds scored in any of these assays.

SMILES	PfHsp90 set2	tim10-1 inh	NALP1 yeast inh	TIM10 inh	tim23-1 inh	SKKanGAS inh
Cc1cccc(N2C(=O)C3CCCN3C2=S)c1 (stereo not drawn)	0	1	16	-23	-4	-2
O=C1N(C2CCCC2)C[C@@H]2C[C@@H](c3cccn3-c3ccccn3)N3CCC[C@@]123	-2	1	-2	8	-2	-26
Cc1ccc(S(=O)(=O)c2nc(S(C)(=O)=O)sc2N2CCN(C)CC2)cc1	9	-13	-2	3	0	-21
O=C(Nc1nnc(-c2ccccc2)o1)c1ccc(Cl)cc1	-89	4	20	8	19	92*
C#CCOCCOCCOCCNc1nc(N2CCN(C(=O)Cn3cc(CCCCN)nn3)CC2)nc(N2CCN(C(=O)[C@H](CCCCN)n3cc(CCCC)nn3)CC2)n1	-5	9	.	4	1	.
CC(/C=C1\SC(=S)N(c2ccc(C(=O)O)cc2)C1=O)=C\c1ccccc1	-50	17	.	9	18	116*
CCCNC(=O)Nc1ccc(F)c(Cl)c1	14	-5	4	-11	19	-23
CC(C)C(=O)N1CCN(c2ccc(NC(=O)c3cccs3)cc2Cl)CC1	24	-14	-15	24	34	-3
COc1ccc(N(C(C)=O)C2C=CS(=O)(=O)C2)c(OC)c1 (stereo not drawn)	-17	10	39*	8	3	-7
CN(C)Cc1c(O)ccc2c1O/C(=C\C=C\c1ccccc1)C2=O	26	-6	44*	-6	16	-3
CN(CCOC(=O)c1cccc(Br)c1)C(C)(C)C	16	2	28*	-9	10	-9
Cc1nc2c(C(=O)Nc3ccc(N4CCCC(O)C4)cc3)snc2c(=O)[nH]1 (stereo not drawn)	1	-13	.	-26	-28	59*
C=CCc1cc(/C=C2/NC(=O)N(CC)C2=O)cc(OCC)c1OCc1ccc(C(=O)O)cc1	-6	14	11	11	12	61*
O=C(Nc1nccs1)c1cn(-c2ccccc2)nc1-c1ccccc1	-10	28	1	37	41	22
CO[C@H]1C=CO[C@@]2(C)Oc3c(C)c(O)c4c(O)c(c(C=NN5CCN(C6CCCC6)CC5)c(O)c4c3C2=O)NC(=O)C(C)=CC=C[C@H](C)[C@H](O)[C@@H](C)[C@@H](O)[C@@H](C)[C@H](OC(C)=O)[C@@H]1C	.	15	14	12	18	105*
Cc1sc2c(c1C)CN(C1CC(C)(C)NC(C)(C)C1)CN2C(=O)c1ccco1	.	1	18	5	7	.
C=CCn1c(COc2ccccc2)nnc1SC(C)C(=O)N/N=C/c1cc(Cl)ccc1O (stereo not drawn)	-13	40	1	38	44	105*
S=C(Nc1ccccc1Cl)N(CCCN1CCOCC1)Cc1ccco1	-19	17	8	-11	6	-7
Cc1ncoc1C(=O)NC1CC(C)(C)Cc2c1cnn2-c1ccccc1 (stereo not drawn)	-2	16	4	9	9	0
COC(=O)c1ccc(C(=O)NC(=S)Nc2nc3c(s2)CCCC3)cc1	-9	.	14	.	.	5
CC(C)(C)[C@H]1CCC(=O)N([C@H](CSc2ccccc2)Cc2ccccc2)CC1	.	33	17	19	21	63*
Cc1cccn2c(=O)c(C=O)c(N3CCCCC3)nc12	7	21	-6	-4	35	-2
CCc1c(C)nc2ncnn2c1Nc1ccc(C#N)c(Cl)c1	11	6	30*	2	14	2
Cc1nc2c(F)c(F)c(C(F)(F)F)c(F)c2[nH]1	-90	24	14	4	30	-2
Cc1ccc(C(C)C)c(OCc2ccc(C(=O)N/N=C/c3cccc(O)c3O)cc2)c1	122*	.	0	.	.	86*
Cc1cc(C)nc(SCc2cc(=O)c(OC(=O)c3ccc(Br)o3)co2)n1	22	6	42	40	38	-2
COC(=O)C12CCC(C)(c3nc4ccccc4nc31)C2(C)C (stereo not drawn)	34	27	2	20	8	1
O=S(=O)(c1cccc(C(F)(F)F)c1)N1CCC(c2cc(-c3cccc4ccccc34)n[nH]2)CC1	-25	33	37*	24	8	33
